# Test results from ChEMBL document CHEMBL3988442, “University of Dundee, Small-Polar-MMV Screening Library” (2021).
# Out of some 48,000 compounds screened, about 13,000 (27%) showed an effect of 50% or more. The list shows a part of the results.
# Tested on: Wolbachia pipientis
# Assay: Anti-Wolbachia Cell-Based Screen
# Assay type: functional
# Design: scale not given: in the data most compounds retested in dose-response had high values
# Conditions: 5 µM
row,Compound,Percent Effect [%]
1,CCCC(C#N)NC(=O)COC1CCCCC1 (configuration not stated),-4.378
2,Cc1cc(C)n(CC2CN(CCOc3cccc(F)c3)CCO2)n1 (configuration not stated),-4.27
3,Cc1cc(NCc2nnc3n2CCCCC3)n2nc(C)c(C)c2n1,-13.55
4,CCOCC1CN(CCOCc2ccccc2)Cc2c1cnn2C (configuration not stated),-3.92
5,O=C(c1ccoc1)N1CCC(O)(C(F)(F)F)CC1,69.76
6,CCN(C(=O)C(C)C)C(c1cccnc1)c1ccc2c(c1)CCO2 (configuration not stated),4.729
7,O=C(c1coc(-c2ccccc2)n1)N1CCS(=O)(=O)CC1,-26.15
8,Cn1cc(CN2CCC(F)(F)C3(CCN(c4cnccn4)C3)C2)cn1.O=C(O)C(F)(F)F.O=C(O)C(F)(F)F (configuration not stated),-4.979
9,O=CO.c1nc(CN2CCCC(Cc3ccc(NC4CCCC4)nn3)C2)c[nH]1 (configuration not stated),168.2
10,CCNS(=O)(=O)C1CCN(C(=O)c2ccc(CC)o2)C1 (configuration not stated),1.453
11,COc1ccc(-c2nc(CSC3CCCCNC3=O)co2)cc1 (configuration not stated),-25.49
12,CN(Cc1cc(C(C)(C)C)n[nH]1)C(=O)c1ccccc1C1CCNC1 (configuration not stated),27.35
13,O=C(CC1CCCO1)Nc1ccc2c(ccn2CCN2CCOCC2)c1 (configuration not stated),-5.067
14,COCCC(=O)N1CCCC1c1nccnc1Nc1ncccn1 (configuration not stated),132.2
15,COCCNC(=O)CSc1nnc(OC(C)C)s1,5
16,O=C(c1ccoc1)N1CCC2(CC1)COC(COCc1ccccn1)C2 (configuration not stated),4.399
17,Cc1ccc([C@@H]2CN(C(=O)c3cc[nH]c3)C[C@H]2NC(=O)C2CC2)cc1,18.05
18,CCN(Cc1ccoc1)C(C(N)=O)c1ccc(Br)cc1 (configuration not stated),13.69
19,Cc1nc(CNCC2CN(C3CC3)CCO2)cs1 (configuration not stated),87.5
20,Cc1ccc(NC2CCN(C(=O)CCNc3ncccn3)CC2)nn1,111.7
21,COCCC(=O)Nc1nccn1Cc1ccc(Br)cc1,-0.6439
22,COc1ccccc1CN1CCC(O)(Cn2ccc3ncccc32)CC1,82.78
23,COc1ccc(CC(=O)N2CCC[C@@H](N)[C@@H]2c2ccccc2F)cc1.Cl,65.32

row,Compound,Percent Effect [%]
1,Cn1cc(C(=O)N2CCCC(n3cncn3)C2)ccc1=O (configuration not stated),-4.437
2,CN1CCN(Cc2cccnc2)C2(CCN(Cc3ccccn3)C2)C1=O.O=C(O)C(F)(F)F.O=C(O)C(F)(F)F.O=C(O)C(F)(F)F (configuration not stated),9.415
3,COCCN1C[C@@H]2CN(c3cc(OC)ncn3)CCC[C@]2(C(=O)O)C1.O=C(O)C(F)(F)F,-26.02
4,O=C1CCC2(CCN(c3cccc(C(F)(F)F)n3)CC2)CN1CCO,4.395
5,COCc1nnc(-c2cccc(C(=O)OC(C)C)c2)o1,-21.92
6,CN(Cc1ccon1)CC1CCOc2ccccc2C1 (configuration not stated),-13.25
7,CCc1ccc(C(=O)N2CC[C@](C)(O)[C@H](C)C2)[nH]1,-16.61
8,Cc1nn(-c2ccccc2)nc1C(=O)N1CCCC1c1cnn(C)c1 (configuration not stated),5.794
9,CS(=O)(=O)NCc1cc2n(n1)CCCN(Cc1nc3ccccc3[nH]1)C2,2.68
10,COCCOc1ccnc(-c2noc([C@@H]3CCCN3CC(C)C)n2)c1,-7.911
11,CC(C)(C)c1nc(CN2CCCC2Cn2cccn2)no1 (configuration not stated),10.76
12,Cc1nccn1CCC1CCCCN1Cc1cnc(N(C)C)nc1 (configuration not stated),-18.73
13,Cc1cnn(CC2CCCN2C(=O)c2cn(-c3ccccc3)nc2C)c1 (configuration not stated),-0.04653
14,c1ccc(Cn2cc(CNCC3CCCN3c3cccnn3)cn2)cc1 (configuration not stated),20.91
15,O=C(CN1CC(n2cccn2)C1)NCCC1=CCCCC1,104.9
16,Cc1noc(COCC(=O)Nc2cc(C)c(Br)cn2)n1,-3.051
17,CCN1CCn2c(C)cnc2C12CCN(C(=O)c1ccc(Cl)cc1)CC2.O=C(O)C(F)(F)F,-23.96
18,Cc1csc(CCNc2ccc(C#N)cc2F)n1,-5.881
19,O=C(c1ccc(N2CCCCCC2)nn1)N1CCc2ccccc21,130.8
20,Cc1ccc(NC2CCN(C(=O)c3ccc(C#N)cc3)CC2)nn1,103.2
21,COC(=O)C(NC(=O)COC1CCCC1)c1cc(F)ccc1F (configuration not stated),0.6159
22,CCn1ncc2c1C(COC)CN(S(=O)(=O)N(C)C)C2.O=C(O)C(F)(F)F (configuration not stated),-1.525
23,CC(C)CS(=O)(=O)CC(=O)NC(C)c1nnc2n1CCC2 (configuration not stated),85.29

row,Compound,Percent Effect [%]
1,O=C(C1CCCCC1)N1CCC2(COc3ncccc3S(=O)(=O)N2)C1 (configuration not stated),116.2
2,Cc1cc(C[C@@H]2COC[C@@H]2NC(=O)CNC(=O)N(C)C)on1,-9.814
3,CC(C(=O)N(C)Cc1nnc2n1CCC2)S(C)(=O)=O (configuration not stated),0.343
4,CN(C)CCNC(=O)c1ccc2ccc(N(C)CC3CC3)n2c1,115.7
5,COc1c(CNCc2cccc(Cn3cncn3)c2)c(C)nn1C,94.36
6,Cc1ccc(CN(C)C)cc1NC(=O)C1CC1,-4.043
7,CC(C)N1CCC(NC(=O)NCc2ccccc2)CC1,1.205
8,O=C(NC1CCCC1)O[C@H]1COCCN(c2nc3ccccc3o2)C1,-4.12
9,Cc1cc(C)c(C(=O)N(CCO)Cc2ccccc2F)c(=O)[nH]1,-8.709
10,c1cnn(CCN2CCOC(Cn3cccn3)C2)c1 (configuration not stated),108.3
11,CC(=O)Nc1cccc(C(=O)Nc2cnc3n2CCCC3)c1,-12.98
12,Cc1cc(CN(C)C(=O)NCc2ccco2)no1,6.91
13,Cc1nc(C)n(CC2CN(Cc3cccc(C(N)=O)c3)CCO2)n1 (configuration not stated),-4.426
14,COc1cc(OC)cc(C2(O)CCN(Cc3ncc(C)o3)CC2)c1,10.39
15,CCCS(=O)(=O)N1Cc2nccn2CC(Cn2cccn2)C1 (configuration not stated),-3.213
16,COc1ccccc1NC(=O)NCC(O)c1ccc(F)cc1F (configuration not stated),114.6
17,CCCN1CCC(c2cc(CCOc3ccc(C(F)(F)F)cc3)[nH]n2)C1 (configuration not stated),115.7
18,CN1CCOC(CNCc2nc(-c3ccco3)no2)C1 (configuration not stated),-7.293
19,COc1c(C(=O)N2CCOCC2)cnc2c1c(C)nn2C,129.8
20,O=C(CCc1nccs1)N1CCN(c2ccccc2F)CC1,-6.443
21,CC1(C)CN(S(=O)(=O)N2CCOCC2)CC1c1ccccc1 (configuration not stated),-33.51
